The values that follow come from ChEMBL document CHEMBL4513146, “CO-ADD screening of Karazin Kharkiv National University (Ukraine) compounds”.

For orientation: Inhibition means the relative decrease from the control value, in per cent.

The test system of one assay is Klebsiella pneumoniae. The conditions noted are these: Concentration 32 ug.mL-1;; ASSAY_TEST Inhibition of Bacterial Growth; detection method Absorption (OD600); MEDIA CAMHB; plate type 384well; NBS; CORNING #3640; time 18 hr.
The subject of the next assay is Candida albicans. The conditions noted are these: Concentration 32 ug.mL-1; ASSAY_TEST Inhibition of Fungal Growth; detection method Absorption (OD530).
In another assay the test system is Cryptococcus neoformans. Particulars: Concentration 32 ug.mL-1; ASSAY_TEST Inhibition of Fungal Growth; detection method Resazurin; Absorption (OD600-OD570); plate type 384well; NBS; CORNING #3640.

Results with a measured potency or affinity are listed apart.

In the case of `COc1cc(OC)c(NC(=O)Cn2nc3ccc(Sc4ccc(C)cc4)nn3c2=O)cc1Cl`, the figures for the Inhibition in the assay with Klebsiella pneumoniae, with Candida albicans and in the assay with Cryptococcus neoformans were -1.47%, 29.33% and -7.45%, respectively.

As to `COc1ccc(CNC(=O)Cn2nc3c4cc(-c5ccc(C)c(C)c5)nn4ccn3c2=O)cc1`, the Inhibition in the assay on Klebsiella pneumoniae is on record as 7.73%; with Candida albicans, 11.15%; in the assay with Cryptococcus neoformans, -12.47%.

For `CCc1nnc2c(S(=O)(=O)N(Cc3ccccc3Cl)c3ccccc3)cccn12`, the values for the Inhibition in the assay with Klebsiella pneumoniae, with Candida albicans and with Cryptococcus neoformans were 6.34%, 3.28% and -4.36%, respectively.

On to `COc1ccc(NC(=O)Cn2nc3c(SCc4ccc(Cl)cc4)nccn3c2=O)cc1OC`, for which the Inhibition in the assay with Klebsiella pneumoniae is given as 3.8%; in the assay on Candida albicans, 27.48%; with Cryptococcus neoformans, -20.96%.

Regarding `COc1ccc(-c2cc3c4nn(CC(=O)Nc5ccc(OC)c(Cl)c5)c(=O)n4ccn3n2)cc1`, the Inhibition is -0.45% in the assay on Klebsiella pneumoniae, 32.01% in the assay on Candida albicans and -18.43% in the assay on Cryptococcus neoformans.

On to `CCCCOc1ccc(-c2cc3c4nnc(SCC(=O)Nc5cc(C)ccc5C)n4ccn3n2)cc1`, for which the figures for the Inhibition with Klebsiella pneumoniae, in the assay with Candida albicans and in the assay with Cryptococcus neoformans were -2.43%, 5.83% and -10.24%, respectively.

For `Cc1c(Cl)cccc1-n1ccn2c(SCC(=O)c3c[nH]c4ccccc34)nnc2c1=O`, the Inhibition is given as 3.37% in the assay on Klebsiella pneumoniae, 2.26% with Candida albicans and -4.72% in the assay on Cryptococcus neoformans.

Take `COc1ccc(NC(=O)Cn2nc3c4cc(-c5ccc(C)c(C)c5)nn4ccn3c2=O)cc1`: the Inhibition in the assay on Klebsiella pneumoniae was 9.06%; with Candida albicans, 19.37%; in the assay on Cryptococcus neoformans, -31.22%.

In the case of `Cc1ccc(Sc2nccn3c(=O)n(CC(=O)Nc4ccc(Br)cc4)nc23)c(C)c1`, the Inhibition in the assay with Klebsiella pneumoniae is on record as 5.96%; with Candida albicans, -1.11%; in the assay with Cryptococcus neoformans, -6.8%.

For `O=C(CSc1nnc2c(=O)n(-c3ccccc3)ccn12)Nc1ccc(Cl)cc1`, the figures for the Inhibition in the assay on Klebsiella pneumoniae, in the assay on Candida albicans and in the assay on Cryptococcus neoformans were 8.54%, 0.98% and -17.38%, respectively.

`COc1ccc(C(C)NC(=O)CCc2nnc3ccc(-c4ccc(C)c(C)c4)nn23)cc1OC` (stereo not given): the Inhibition is 11.56% in the assay on Klebsiella pneumoniae, 3.04% in the assay on Candida albicans and -6.29% in the assay with Cryptococcus neoformans.

`CC(C)(C)Sc1ccc2nn(CC(=O)N3CCN(c4ccc(F)cc4)CC3)c(=O)n2n1`: the Inhibition was 10% in the assay on Klebsiella pneumoniae, 3.9% in the assay on Candida albicans and -8.43% in the assay on Cryptococcus neoformans.

As to `COc1cc(OC)c(NC(=O)Cn2nc3ccc(Sc4cccc(F)c4)nn3c2=O)cc1Cl`, the Inhibition in the assay on Klebsiella pneumoniae is recorded as 2.02%; in the assay with Candida albicans, 6.91%; in the assay with Cryptococcus neoformans it was -5.99%.

With `CCOC(=O)c1ccc(NC(=O)Cn2nc3c4cc(-c5ccc(Cl)cc5)nn4ccn3c2=O)cc1`, the Inhibition with Klebsiella pneumoniae is given as 8.16%; with Candida albicans it was 4.56%; in the assay with Cryptococcus neoformans, -16.17%.

Consider `CC(C)Cn1c(=O)c2sccc2n2c(=O)n(CC(=O)NC(C)(C)C)nc12`, for which the Inhibition in the assay with Klebsiella pneumoniae is reported as 2.39%; in the assay with Candida albicans, -0.9%; with Cryptococcus neoformans, -15.87%.

As for `CC(C)CCn1c(=O)c2ccc(C(=O)NC3CCCCC3)cc2n2c(=S)[nH]nc12`, the Inhibition in the assay on Klebsiella pneumoniae is 1.69%; in the assay with Candida albicans, 2.77%; in the assay on Cryptococcus neoformans, -13.59%.

In the case of `CCc1nnc2ccc(S(=O)(=O)N(Cc3cccc(OC)c3)c3cccc(F)c3)cn12`, the Inhibition in the assay on Klebsiella pneumoniae is recorded as 10.63%; in the assay on Candida albicans, 2.06%; in the assay with Cryptococcus neoformans, -7.44%.

As to `COc1ccc(NC(=O)Cn2nc3ccc(-c4ccccc4)nn3c2=O)cc1`, the results for the Inhibition with Klebsiella pneumoniae, in the assay with Candida albicans and with Cryptococcus neoformans were 5.42%, 2.69% and -8.43%, respectively.

For the compound `CCc1nnc2c(SCC(=O)Nc3ccc(C)cc3Br)nc3ccccc3n12`, the Inhibition is on record as 6.8% with Klebsiella pneumoniae, 1.54% in the assay on Candida albicans and -14.73% with Cryptococcus neoformans.

For the compound `Cc1ccc(-c2cc3c4nn(CC(=O)Nc5ccc(F)cc5)c(=O)n4ccn3n2)cc1C`, the Inhibition in the assay with Klebsiella pneumoniae is listed as -3.72%; in the assay with Candida albicans, 22.53%; with Cryptococcus neoformans, -20.65%.

For `O=c1n(Cc2nc(-c3ccc(Br)cc3)no2)nc2ccc(-c3ccccc3)nn12`, the Inhibition is 7.97% with Klebsiella pneumoniae, 1.04% with Candida albicans and -15.1% in the assay on Cryptococcus neoformans.

For the compound `Cc1nnc2c(S(=O)(=O)N(Cc3ccc(F)cc3)c3ccc(C(C)C)cc3)cccn12`, the results for the Inhibition with Klebsiella pneumoniae, with Candida albicans and in the assay with Cryptococcus neoformans were 1.5%, 2.93% and -6.86%, respectively.

In the case of `CC(C)CCn1c(=O)c2ccc(C(=O)NC3CCCC3)cc2n2c(=O)n(CC#N)nc12`, the Inhibition in the assay on Klebsiella pneumoniae is 12.37%; with Candida albicans, 2.41%; in the assay with Cryptococcus neoformans, -21.13%.

`Cc1nnc2ccc(S(=O)(=O)N(Cc3ccccc3)c3cccc(F)c3)cn12`: the Inhibition in the assay with Klebsiella pneumoniae was 4.18%; with Candida albicans it was 2.53%; in the assay with Cryptococcus neoformans, -9.94%.

As to `COc1ccc(NC(=O)Cn2nc3ccc(SC4CCCCC4)nn3c2=O)c(OC)c1`, the Inhibition in the assay with Klebsiella pneumoniae is given as 4.32%; in the assay with Candida albicans, -0.43%; in the assay on Cryptococcus neoformans, -25.29%.

As to `O=C(CSc1nnc2c(=O)n(-c3ccc(F)c(F)c3)ccn12)c1c[nH]c2ccccc12`, the Inhibition in the assay on Klebsiella pneumoniae is recorded as 5.97%; in the assay with Candida albicans, 22.97%; in the assay with Cryptococcus neoformans, -8.04%.

Turning to `O=C(Cn1nc2c(=O)n(-c3ccc(Br)cc3)ccn2c1=O)Nc1ccc(F)cc1F`, the Inhibition was 7.12% with Klebsiella pneumoniae, 0.41% in the assay on Candida albicans and -12.15% in the assay on Cryptococcus neoformans.

In the case of `Cc1ccc(N(Cc2cccc(C)c2)S(=O)(=O)c2cccn3c(C)nnc23)cc1`, the Inhibition is 5.17% in the assay with Klebsiella pneumoniae, 4.46% in the assay on Candida albicans and -6.62% in the assay on Cryptococcus neoformans.

`Cc1ccc(NC(=O)Cn2nc3ccc(SC(C)(C)C)nn3c2=O)c(Cl)c1`: the Inhibition in the assay with Klebsiella pneumoniae is reported as 7.92%; with Candida albicans, 7.14%; with Cryptococcus neoformans, -20.56%.

In the case of `COc1cccc(-n2ccn3c(SCC(=O)Nc4ccc5c(c4)OCCO5)nnc3c2=O)c1`, the Inhibition in the assay on Klebsiella pneumoniae is 14.27%; in the assay on Candida albicans, 3.13%; in the assay on Cryptococcus neoformans, -26.1%.
